# Sampled rows, rich in hits. Any-hit rate of the full collection: about 4.7%.
# TRHR agonist: agonists of human TRH receptor. P34981. TRHR cells, calcium flux fluo-8, FDSS agonist mode. activation, % at 2 µM. hit rate 0.18% among 360,000. AID 493084; note: 0% is about no effect
# Target sequence (P34981 whole entry, looked up): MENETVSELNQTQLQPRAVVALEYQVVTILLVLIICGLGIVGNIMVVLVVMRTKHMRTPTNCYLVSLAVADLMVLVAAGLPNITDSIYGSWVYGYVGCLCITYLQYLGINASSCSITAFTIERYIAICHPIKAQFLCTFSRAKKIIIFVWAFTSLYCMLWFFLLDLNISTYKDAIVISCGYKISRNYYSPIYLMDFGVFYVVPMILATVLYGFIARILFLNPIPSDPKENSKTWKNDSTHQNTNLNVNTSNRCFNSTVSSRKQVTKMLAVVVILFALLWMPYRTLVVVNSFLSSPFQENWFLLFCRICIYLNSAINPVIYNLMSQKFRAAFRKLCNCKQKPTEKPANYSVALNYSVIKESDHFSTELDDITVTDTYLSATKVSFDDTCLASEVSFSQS
#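 TRHR-expressing cells, plated overnight in medium with 10% serum, were loaded with fluo-8 calcium dye at room temperature. After a 10 s baseline, library compound was pin-added and calcium release was recorded kinetically (ex 480/em 530) as agonist response.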
# D1 antag: antagonists of human D1 dopamine receptor; HEK293 TREx D1 cells, calcium flux, dopamine EC80; stronger effect = lower value; activity change, negative = inhibition, % at 10 µM; hit rate 3.2% among 360,000; AID 504652; in the data active = activity change below about -30%; note: % is set by controls: 0 for no effect and ±100 for the full control effect
#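 HEK293 T-REx cells expressing inducible, force-coupled D1 receptor; no-wash Ca dye, 30–90 min RT. Cmpd → 180 s read at 1 Hz → EC80 DA → 180 s read.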
# D1 potentiator: enhances dopamine response at the human D1 receptor; hit rate 0.036% among 360,000; P21728; HEK293 TREx D1 cells, calcium flux, dopamine EC20 potentiation; potentiation, % at 10 µM; in the data active = potentiation above about 30%; note: 0% is about no effect
# TRHR PAM: TRH receptor (human) allosteric enhancement. P34981. TRHR cells, fluo-8 calcium fluorescence, EC20 TRH enhancement. enhancement, % at 2 µM. hit rate 0.66% among 360,000; in the data active = enhancement above about 30%; note: 0% is about no effect
#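 TRHR-expressing cells loaded with fluo-8 calcium dye were read kinetically (ex 480/em 530) during compound addition, then stimulated with an EC20 of TRH (10 nM final). Enhancement of the Gq-mediated intracellular calcium response was scored.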
# D1 agonist: human D1 receptor agonism | AID 504660 | activation, % at 2 µM | P21728 | HEK293 T-REx D1 cells, calcium flux, agonist mode | hit rate 1% among 360,000; note: 0% is about no effect
#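 Inducible HEK293 T-REx D1 cells, force-coupled to calcium signalling, were plated at 4000 cells/well with tetracycline and held overnight at 30 C. After no-wash calcium dye loading, compound-evoked calcium rise over 180 s flagged agonists.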
# Starred values were filed as active, the others as inactive; . = not tested or not shown; ! = a repeat was not active. Cut-off read from the data, not from the text of the source, unless noted: active = activation above about 30%; inactive = the rest.
SMILES,TRHR agonist,D1 antag,D1 potentiator,TRHR PAM,D1 agonist
Cc1ccc(N2C(=O)CS(=O)(=O)C23C(=O)N(Cc2ccccc2F)c2ccccc23)cc1Cl (stereo not drawn),1,1,0,4,11
Cc1ccc(NC(=O)CCNC(=O)c2ccc(Br)cc2)cc1S(=O)(=O)N1CCOCC1,0,17,-5,15,2
Cc1cccc(-n2nc(C)c(C(=O)Nc3cc(C)ccc3C)c2-n2cccc2)c1,0,22,6,2,3
O=C(Nc1cc(Cl)ccc1-n1cncn1)c1cncc(Br)c1,0,-45*,-10,11,-2
Cc1cc(NC(=O)CN(C)S(=O)(=O)c2ccc3c(c2)CCC(=O)N3)ccc1Br,0,-7,-5,3,6
C=CCN(C(=O)Cn1nc(C)n2c(cc3cc(C)ccc32)c1=O)c1ccccc1,-1,-8,0,-1,2
O=C(Nc1ccc(C(F)(F)F)cc1)N1CCC(N2CCCCC2)CC1,1,8,-2,1,14
Cc1cccc(N2C(=O)C(CC(=O)Nc3ccc(Cl)cc3)N(Cc3ccco3)C2=O)c1 (stereo not drawn),0,-2,-1,-3,-1
COc1ccc(S(=O)(=O)N2CCN(Cc3ccc(Cl)cc3)CC2)cc1,-1,10,-2,-1,3
CCn1nc(-c2ccccc2)c(-c2ccccc2)c(C(=O)Nc2ccccc2C(N)=O)c1=O,0,-42*,0,-5,7
CCOc1ccc(CCNC(=O)c2ccc3[nH]c(C)c(C)c3c2)cc1,-1,-14,-5,-4,3
COc1ccc(/C=C2\CCCc3c2nc2ccccc2c3C(=O)O)cc1OC,214*,-35*,-9,16,236*
O=C(Cn1c(=O)oc2cc(S(=O)(=O)N3CCCC3)ccc21)N1CCc2ccccc2C1,0,-1,.,-11,6
Cc1ccccc1C(=O)Nc1ccc2c(c1)CCCN2C(=O)c1cccs1,-1,-37*!,-6,-6,5
COc1cc(OC)cc(C(=O)NCC(=O)Nc2ccc(OC)c(Cl)c2)c1,0,-16,0,7,-1
Cc1ccc(C(=O)CSc2nc3cccnc3n2C)cc1,-2,-37*,-8,-3,7
c1ccc(Nc2nc(N3CCOCC3)nc(N3CCOCC3)n2)cc1,0,-8,2,39*,1
O=[N+]([O-])c1cc2c(c(CSc3nnnn3-c3ccc(O)cc3)c1)OCOC2,0,-33*,-5,17,3
Cc1ccc(S(=O)(=O)N2CCCC(C(=O)Nc3ccc(C(=O)O)cc3)C2)cc1Cl (stereo not drawn),0,-33*,-12,-2,2
CCCOc1ccccc1OCC(=O)Nc1cc(Cl)ccc1-n1cncn1,0,-71*,-11,5,6
CCCc1cc(F)c(S(=O)(=O)N2CCN(S(=O)(=O)c3ccc4c(c3)OCCO4)CC2)cc1F,1,6,6,2,4
CCC(C)c1ccc(NC(=O)Nc2cccnc2)cc1 (stereo not drawn),0,-30*,-2,5,8
CCc1cccc(CC)c1NC(=O)c1cc(S(=O)(=O)N2CCc3ccccc32)cn1C,0,3,-2,-5,1
COc1ccccc1NS(=O)(=O)c1ccc(Cl)c(NC(=S)NC(=O)C2CCCC2)c1,0,-9,-3,13,2
COc1ccc(CCNC(=O)C2(c3cccs3)CCOCC2)cc1OC,0,.,0,13,-1
SMILES,TRHR agonist,D1 antag,D1 potentiator,TRHR PAM,D1 agonist
Cn1nc(C(=O)NCc2ccccc2)cc1C(=O)NCc1ccccc1,-4,2,-3,14,8
COc1ccccc1NC(=O)CSc1n[nH]c(Cc2ccccc2)n1,0,-18,-3,-9,6
O=C(c1cc(-c2ccccc2)on1)N1CCc2ccccc2C1,1,0,-6,36*,1
COCc1ccc(CN2CCC(CO)(CC3CCCCO3)CC2)o1 (stereo not drawn),1,-40*,-6,8,1
Cc1ccc(-c2cc(C(=O)Nc3c(C(=O)c4ccc(C)c(F)c4)oc4ccccc34)no2)cc1,1,-5,1,-1,2
Cc1cccc(N2CCCn3c2nc2c3c(=O)n(CC(=O)OCc3ccccc3)c(=O)n2C)c1,0,-55*,-14,-2,1
CCc1cccc(NC(=O)CCc2nc3cccnc3n2-c2ccccc2)c1,-1,5,0,-3,0
COc1cc(C)ccc1OCc1cc(C(=O)N2CCCCCCC2)no1,-1,-13,-2,39*,0
COc1ccc(-c2cn3cccnc3n2)cc1NC(=O)Nc1cc(C)ccc1C,-1,10,-2,-7,0
CC(Sc1nnnn1C)C(=O)Nc1ccccc1 (stereo not drawn),0,-11,0,-1,2
O=C(CN1c2ccccc2Sc2ccccc21)NNC(=O)Nc1ccc(Cl)cc1,0,-36*,-11,37*,0
Cc1ccc(S(=O)(=O)Nc2cc(Br)cc3cccnc23)cc1,-1,3,8,-4,1
CCN(Cc1ccccc1)C(=O)C(C)OC(=O)c1cc(S(=O)(=O)Nc2c(C)n(C)n(-c3ccccc3)c2=O)ccc1C (stereo not drawn),-1,-69*,-1,7,1
N=c1c2c(n(Cc3ccc(F)cc3)c3c1CCC3)CCCC2,0,-30*,-9,-2,3
COc1ccc(Nc2ccc3c(c2)=NC2(CCCCC2)[N+]=3[O-])cc1,0,-4,-4,-8,1
O=C(CN1C(=O)COc2ccc(S(=O)(=O)N3CCCC3)cc21)NCCc1ccc(Cl)cc1,-1,-16,-3,0,-2
O=C(NCc1cc(C(F)(F)F)ccc1F)C1CCC(=O)N(C2CC2)C1 (stereo not drawn),0,-36*,0,-8,2
O=C(NCCCN1CCCC1=O)c1cccc(NS(=O)(=O)c2ccc(Br)cc2)c1,0,-3,2,33*,1
CC1(CC(=O)N/N=C/c2ccc(OCc3ccc(Cl)cc3Cl)cc2)OCCCO1,0,-31*,-8,-6,4
O=S(=O)(c1ccc2c(c1)C(O)c1ccccc1CC2)C(F)(F)F (stereo not drawn),0,-23,-5,0,3
COc1ccc(NC(=O)c2cnc3cc(C)ccn3c2=O)c(OC)c1,0,7,-3,4,2
CC(C)Oc1cccc(C(=O)NC(=S)NCc2cccnc2)c1,-2,-6,-3,40*,0
CCCN1CCN(CCCNC(=O)CN2C(=O)c3cccnc3Oc3ccc(Cl)cc32)CC1,-1,-3,3,2,6

# High-throughput results deposited in PubChem BioAssay by National Center for Advancing Translational Sciences (NCATS).
